Entries with a potency or affinity are not part of this list. Active and inactive are the calls of the source.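 How the source made its calls: active means compounds whose fitted half-maximal cell-killing dose is at most twice the top tested dose; inconclusive means flat curve with 30 to 70 percent signal loss, or poor fit; inactive means the rest.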
assay: kidney cell line viability loss – HEK293T, luminescence plate reader, powder samples, set 4, cytotoxicity control, dose response (AID 651863); conditions: CellTiter-Glo ATP luminescence, 48 h; series mostly up to 26 µM; activity change, negative = cytotoxicity: at the top concentration

SMILES	activity change, negative = cytotoxicity	outcome
O=C(O)C1CCCCC1C(=O)N1CCc2ccccc2C1CN1C(=O)c2ccccc2S1(=O)=O (configuration not stated)	13% (inactive)	–
O=C(O)[C@H]1C2C=CC(C2)[C@H]1C(=O)N1CCc2ccccc2C1CN1C(=O)c2ccccc2C1=O (some centres not stated)	-5.44% (inactive)	–
Cc1ccc(S(=O)(=O)NC[C@@H]2c3ccccc3CCN2C(=O)[C@@H]2CCCC[C@@H]2C(=O)O)c(C)c1	-3.6% (inactive)	–
CC(C)CNc1nc(NS(=O)(=O)c2ccccc2)c2ccccc2n1	11.1% (inactive)	–
O=C(O)C1CCCCC1C(=O)N1CCCCC1CN1C(=O)c2ccccc2C1=O (configuration not stated)	-1.47% (inactive)	–
O=C(O)Cc1ccccc1C(=O)N1CCc2ccccc2[C@H]1CN1C(=O)c2ccccc2C1=O	2.94% (inactive)	–
Cc1cc(C)c(S(=O)(=O)Nc2cc(C(C(=O)OC(C)C)C(=O)C(F)(F)F)c(O)c3ccccc23)c(C)c1 (configuration not stated)	-5.11% (inactive)	–
O=C(NC[C@@H]1c2ccccc2CCN1C(=O)[C@@H]1CCCC[C@@H]1C(=O)O)c1ccc(CCl)cc1	30% (inactive)	–
O=C(O)[C@H]1CCCC[C@H]1C(=O)N1CCc2ccccc2[C@H]1CNS(=O)(=O)c1ccccc1	-3.07% (inactive)	–
O=C(NC[C@@H]1c2ccccc2CCN1C(=O)[C@@H]1CCCC[C@@H]1C(=O)O)c1ccccc1	6.54% (inactive)	–
NC(=O)[C@H]1CCCC[C@H]1C(=O)N1CCc2ccccc2[C@H]1CN1C(=O)c2ccccc2C1=O	2.88% (inactive)	–
COC(=O)[C@H]1CCCC[C@H]1C(=O)N1CCc2ccccc2[C@H]1CN1C(=O)c2ccccc2C1=O	-2.4% (inactive)	–
CCOC(=O)Cc1nc(NS(=O)(=O)c2c(C)cc(C)cc2C)c2ccccc2n1	11.4% (inactive)	–
O=C(O)CCC(=O)N1CCc2ccccc2C1CN1C(=O)c2ccccc2C1=O (configuration not stated)	9.32% (inactive)	–
O=C(O)c1ccccc1C(=O)N1CCc2ccccc2C1CN1C(=O)c2ccccc2C1=O (configuration not stated)	19% (inactive)	–
O=C(O)CCCC(=O)N1CCc2ccccc2C1CN1C(=O)c2ccccc2C1=O (configuration not stated)	15.4% (inactive)	–

SMILES	activity change, negative = cytotoxicity	outcome
O=S(=O)(Nc1nc(NCC2CCCCC2)nc2ccccc12)c1ccccc1	14.8% (inactive)	–
Cc1ccc(S(=O)(=O)NC(=O)[C@@H]2c3ccccc3CCN2C(=O)[C@@H]2CCCC[C@@H]2C(=O)O)cc1	–	inactive
Cc1ccc(S(=O)(=O)Nc2cc(C(C(=O)OC(C)C)C(=O)C(F)(F)F)c(O)c3ccccc23)cc1 (configuration not stated)	-0.097% (inactive)	–
O=C(O)[C@H]1CCCC[C@H]1C(=O)N1CCc2ccccc2C1CCN1C(=O)c2ccccc2C1=O (some centres not stated)	–	inactive
Cc1cc(C)c(S(=O)(=O)Nc2nc(NCCO)nc3ccccc23)c(C)c1	1.86% (inactive)	–
O=C(O)c1ccccc1C(=O)NC[C@@H]1c2ccccc2CCN1C(=O)[C@@H]1CCCC[C@@H]1C(=O)O	-2.02% (inactive)	–
O=C1c2ccccc2C(=O)N1C[C@@H]1c2ccccc2CCN1C(=O)OCc1ccccc1	-10.3% (inactive)	–
O=C(O)/C=C\C(=O)N1CCc2ccccc2C1CN1C(=O)c2ccccc2C1=O (configuration not stated)	13.3% (inactive)	–
O=C(Cc1ccccc1)NC[C@@H]1c2ccccc2CCN1C(=O)[C@@H]1CCCC[C@@H]1C(=O)O	7.9% (inactive)	–
O=C(O)[C@H]1CCCC[C@H]1C(=O)N1CCc2ccccc2[C@H]1CNc1nc(Cl)nc2ccccc12	-3.45% (inactive)	–
O=C1c2ccccc2C(=O)N1CC1c2ccccc2CCN1C(=O)Cc1ccccc1 (configuration not stated)	0.765% [at 6 µM] (inactive)	–
O=C(Oc1cc(CN2C(=O)c3ccccc3C2=O)c2ccccc2[n+]1[O-])c1cccc(Cl)c1	13.3% (inactive)	–
O=C(O)C1CCCCC1C(=O)N1CCc2ccccc2C1c1ccccc1 (configuration not stated)	-4.71% (inactive)	–
C[C@H](NC(=O)C1CCCC[C@H]1C(=O)O)c1ccccc1 (mixture of isomers)	21.3% (inactive)	–
O=C1c2ccccc2C(=O)N1C[C@H]1NCCc2ccccc21	15.7% (inactive)	–
O=C(O)C1CCCCC1C(=O)NCC1c2ccccc2CCN1C(=O)Cc1ccccc1 (configuration not stated)	-0.049% (inactive)	–
